In the library only some 1.7% were active in any assay of this set; here they are far more common.
TRPML1 blocker = inhibitors of human TRPML1 channel. Q9GZU1. TRPML1-inducible cells, Ca2+ dye fluorescence, FDSS; active compounds read low; inhibition of EC80 agonist-evoked calcium signal. activity change, negative = inhibition, % (test concentration not listed). actives 0.02% (n = 390,000); in the data active = activity change below about -50%; inconclusive = between about -30% and that limit;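 also: stimulus is agonist 54-4 at its EC80 concentration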
Target sequence (Q9GZU1 whole entry, looked up): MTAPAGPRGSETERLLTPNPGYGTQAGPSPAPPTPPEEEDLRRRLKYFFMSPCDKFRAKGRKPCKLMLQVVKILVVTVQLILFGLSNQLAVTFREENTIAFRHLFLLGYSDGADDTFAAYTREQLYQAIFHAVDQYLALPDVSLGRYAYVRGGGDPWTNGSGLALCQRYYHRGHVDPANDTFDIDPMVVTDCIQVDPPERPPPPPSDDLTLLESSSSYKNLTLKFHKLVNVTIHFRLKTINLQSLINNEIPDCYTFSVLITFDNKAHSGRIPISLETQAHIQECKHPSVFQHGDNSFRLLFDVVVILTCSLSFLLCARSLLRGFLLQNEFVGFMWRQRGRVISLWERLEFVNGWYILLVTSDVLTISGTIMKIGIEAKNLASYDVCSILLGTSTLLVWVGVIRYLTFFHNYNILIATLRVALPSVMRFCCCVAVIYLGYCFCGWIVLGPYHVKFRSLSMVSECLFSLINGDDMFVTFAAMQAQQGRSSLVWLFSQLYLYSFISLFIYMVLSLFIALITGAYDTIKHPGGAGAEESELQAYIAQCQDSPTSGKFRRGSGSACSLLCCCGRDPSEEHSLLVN
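TRPML1-DL cells, Tet-induced overnight (~16 h, 37 °C) at 1,500 cells/well, were loaded with Ca8 no-wash dye plus quencher for 45-90 min at room temperature. Compounds were pinned during FDSS kinetic reading; agonist 54-4 at EC80 (4 uM final) then added.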
TRHR agonist = activates the human TRH receptor; TRHR cells, calcium flux fluo-8, FDSS agonist mode; activation, % at 2 µM; actives 0.18% (n = 360,000); AID 493084; in the data active = activation above about 30%
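Steps: seed TRHR cells overnight; add fluo-8 no-wash Ca dye, RT 30 min–1.5 h; record 10 s baseline; pin-transfer compounds; monitor fluorescence 1 cycle/s for the agonist window. Calcium increases flag candidate agonists.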
hERG WT inh = KCNH2 (human, wildtype) channel inhibition; AID 720551; actives 0.37% (n = 340,000); U2OS, BacMam KCNH2, thallium flux FluxOr; active compounds read low; activity change, % at 1.84 µM;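 active = maximum activity change below -70%; inconclusive = maximum activity change between -70% and -50%; inactive = maximum activity change above -50%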
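U2OS cells transduced with wild-type KCNH2 virus are loaded with FluxOr dye for 45 min, and thallium flux is measured in kinetic reads before and after stimulation buffer. Rate constants are normalized to DMSO controls.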
TRHR enhancer = TRH receptor (human) allosteric enhancement; TRHR cells, fluo-8 calcium fluorescence, EC20 TRH enhancement; P34981; actives 0.66% (n = 360,000); enhancement, % at 2 µM; in the data active = enhancement above about 30%
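TRHR-expressing cells loaded with fluo-8 calcium dye were read kinetically (ex 480/em 530) during compound addition, then stimulated with an EC20 of TRH (10 nM final). Enhancement of the Gq-mediated intracellular calcium response was scored.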
TRPML1 agonist = activates the human TRPML1 channel | Q9GZU1 | TRPML1-expressing cells, Ca2+ dye fluorescence, FDSS | activation, % (no concentration beside the values) | actives 0.12% (n = 410,000) | AID 624414; in the data active = activation above about 50%; inconclusive = mostly about 30% to 49%
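Tetracycline-induced TRPML1-DL cells are seeded and incubated overnight before loading with a no-wash Ca2+ dye and quencher. Agonist activity is taken from the 110 s fluorescence read following compound pin-transfer on an FDSS, before EC80 54-4 challenge.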
KCNH2 3.1 block = blocks the human KCNH2 3.1 channel isoform. actives 0.95% (n = 340,000). U2OS KCNH2 3.1, thallium flux FluxOr; active compounds read low. activity change, % (tested at about 1.8 µM). AID 720553;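 active = maximum activity change below -70%; inconclusive = maximum activity change from -70% to -50%; inactive = maximum activity change above -50%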;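 also: thallium influx rate constant from kinetic fluorescence after stimulation buffer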
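Virally transduced U2OS (3.1 isoform, 4 h infection in dark at RT) → overnight 37 C → FluxOr + Red40 in HBSS/HEPES, 45 min → stimulation buffer, 2 min kinetic read → rate constant vs DMSO controls.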
Large screens that a line does not name were inactive; ! = not active in a repeat.

COc1ccc(Oc2nnc(-c3ccc(C)cc3)c3ccccc23)cc1	none
CCOC(=O)C1(Cc2cccc(OC)c2)CCN(Cc2ccc(OC)c(OC)c2)CC1	KCNH2 3.1 block -70
CC1(c2nnc(-c3ccc(Cl)cc3)o2)CC(c2ccc(Cl)cc2)=NO1 (centres undefined)	KCNH2 3.1 block -162
C/C(=N\NC(=O)C1CCCC1)c1ccc(Cl)cc1Cl	none
COc1ccccc1C(=O)N/C(=C/c1ccc(Br)cc1)C(=O)NCCCn1ccnc1	hERG WT inh -125, KCNH2 3.1 block -99
O=C(CSc1nc2cc(Cl)ccc2c(=O)n1Cc1ccco1)Nc1ccc(S(=O)(=O)N2CCOCC2)cc1	KCNH2 3.1 block -75
Cc1ccc(C(C)C)c(OC(=O)/C=C/c2ccccc2)c1	KCNH2 3.1 block -91
COc1nnc(-c2ccc(C)cc2)c2ccccc12	KCNH2 3.1 block -90
CCC(C)NC(=O)CN1C(=O)COc2ccc(S(=O)(=O)N3CCOCC3)cc21 (centres undefined)	TRHR enhancer 30.2!
CC1(C)Cc2c(C#N)c(NCc3ccco3)nc(-c3ccco3)c2CO1	TRHR enhancer 37
C=CCN1C=C/C(=C\C=C(C#N)C#N)c2ccccc21	none
COC(=O)c1cc2oc3ccccc3c2n1CC(=O)Nc1cccc(SC)c1	none (no result: hERG WT inh, KCNH2 3.1 block)
CCOC(=O)C(NC(=O)Nc1ccc(Cl)cn1)(Oc1ccccc1)C(F)(F)F (centres undefined)	none
CCN1CCN(c2ccc(S(=O)(=O)N3CCCCC3)cc2NC(=O)COc2ccc(F)cc2Cl)CC1	KCNH2 3.1 block -80
Cc1cc(Br)cc2c1N(Cc1ccccc1OC(C)C)C(=O)C2=O	none (no result: hERG WT inh, KCNH2 3.1 block)
CCN(CC)C(=O)CSc1nc2cc3c(cc2c(=O)n1CCCCCC(=O)NCCc1ccc(OC)c(OC)c1)OCO3	none (no result: hERG WT inh, KCNH2 3.1 block)
Cc1cccc(NS(=O)(=O)c2ccc(C(=O)NCC3(N4CCCCC4)CCCCC3)cc2)c1C	KCNH2 3.1 block -78
COc1cc(F)ccc1-c1cc(C(=O)NCc2ccc(C(F)(F)F)cc2)[nH]n1	none (no result: TRPML1 blocker, TRHR agonist, hERG WT inh, TRHR enhancer, KCNH2 3.1 block)
COc1ccc(N(CC(=O)Nc2cccc(OC)c2)S(=O)(=O)c2c(C)nn(C)c2C)cc1	none
Cc1ccc2nc(/C(C#N)=C/c3ccc(-c4ccccc4C(=O)O)o3)[nH]c2c1	TRHR agonist 70, TRPML1 agonist inconclusive
CCOC(=O)c1ccc(Nc2ncnc3ccc(C)cc23)cc1	none
CCOc1ccc(C2CC(=O)NC(NC(=O)c3ccc(C)cc3)=N2)cc1 (centres undefined)	TRHR enhancer 35 (no result: hERG WT inh, KCNH2 3.1 block)
O=C1N2CCSC2=NC1(Nc1ccccn1)C(F)(F)F (centres undefined)	TRPML1 agonist inconclusive
CC(C)c1ccc2c(c1)-c1ccccc1S(=O)(=O)N2CC(=O)N1CCCCC1	none (no result: hERG WT inh, KCNH2 3.1 block)
Cc1cc(Cl)ccc1C(O)c1ncc(-c2ccc(F)cc2)[nH]1 (centres undefined)	none (no result: TRHR agonist, hERG WT inh, TRHR enhancer, KCNH2 3.1 block)
CN1C(=O)C2(OCC(CO)([N+](=O)[O-])CO2)c2ccccc21 (centres undefined)	none
CC1=NN(c2ccc(C(=O)OC(C)C)cc2)C(=O)/C1=C\C=C\c1ccco1	hERG WT inh -201.6, KCNH2 3.1 block -194.1
Cn1nnnc1Sc1ncnc2scc(-c3cccc(Cl)c3)c12	none (no result: TRPML1 blocker, hERG WT inh, TRPML1 agonist, KCNH2 3.1 block)
CCOC(=O)C1(Cc2ccccc2C)CCCN(C(=O)COC)C1 (centres undefined)	KCNH2 3.1 block -107
Fc1cccc(-c2cc3nc4c(c(NCc5ccco5)n3n2)CCCC4)c1	KCNH2 3.1 block -78
COc1cccc(-c2nc(CS(=O)(=O)CC(=O)Nc3ccc(F)cc3F)c(C)o2)c1	TRHR enhancer 30
Cc1ccc(NC(=O)Cn2cc(S(=O)(=O)N3CCCC3)c(S(=O)(=O)N3CCCC3)c2)cc1C	none (no result: hERG WT inh, KCNH2 3.1 block)
CCOc1ccc(S(=O)(=O)NC(C)C(=O)NCc2cccnc2)cc1 (centres undefined)	none
CN(Cc1ccccc1)C(=S)NC(=O)c1cccs1	TRHR enhancer 44

Assay outcomes (PubChem)
